The results in this text go back to ChEMBL document CHEMBL1201862, “PubChem BioAssay data set” (2004).

Hit rate of the full screen: of about 18,000 compounds, about 1,200 (6.7%) were called active. Another 16% or so got no clear call; they are omitted. This is one part of a sample in which actives are shown more often than they occur. The rule behind the calls is not given here.

The assay is described as follows: qHTS for Inhibitors of binding or entry into cells for Marburg Virus.
Take `COC[C@@H]([C@H](O)[C@H](O)C(=O)NCC[C@H](C)c1nc(/C=C/C[C@@H]2O[C@]3(C[C@@H](O)[C@@H]2C)O[C@H]([C@H](C[C@H](O)[C@H](C)[C@H](O)[C@H](C)/C=C(C)/C(C)=C/C=C/C(C)=C\C#N)OC)[C@H](OP(=O)(O)O)C3(C)C)co1)N(C)C`: the Potency is 0.0411 µM (active).

Regarding `COC(=O)[C@H]1[C@H]2C[C@@H]3c4[nH]c5cc(OC)ccc5c4CCN3C[C@H]2C[C@@H](OC(=O)c2cc(OC)c(OC)c(OC)c2)[C@@H]1OC`, the Potency was 355 µM (active).

Regarding NITROPRUSSIDE, CHEMBL2097081, the Potency result was “inactive; 562.3 nM”.
